In the library only some 3.7% were active in any assay of this set; here they are far more common.
Nrf2 inh: Nrf2 qHTS screen for inhibitors; A549 ARE-Fluc reporter, luciferase luminescence, 18-24 h; Potency, µM (series often up to 46 µM), for inactives: top-dose activity change, negative = inhibition, actives largely listed as inhibitors; 2.1% of 360,000 active; note: % is set by controls: 0 for no effect and ±100 for the full control effect; nearly all actives have a fitted effect of over 60% in size
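In this cell-based qHTS, ARE-driven firefly luciferase in A549 cells reports Nrf2 activity; the luminescent signal after BugLite lysis is the measured value, with a prior CellTiter-Fluor read for cell health.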
A549 tox: Nrf2 qHTS screen for inhibitors: counterscreen for cytotoxicity; A549 ARE-Fluc cells, CellTiter-Fluor viability, 18-24 h; Potency, µM (top dose mostly 46 µM), inactives show at the top dose activity change, negative = cytotoxicity, usual class: inhibitors; 0.16% of 390,000 active; AID 504648, 2011; note: % is set by controls: 0 for no effect and ±100 for the full control effect
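A549 ARE_Fluc cells in 5% FBS OPTI-MEM were exposed to compounds in concentration-response for 18-24 h at 37 deg C. Viability was read by CellTiter-Fluor fluorescence (Ex 405/Em 525) after 30 min, before the luciferase read.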
Nrf2 activator: qHTS of Nrf2 Activators | AREc32 ARE-luciferase reporter (MCF7-derived line), luminescence, 24 h | Potency, µM (doses to about 46.1 µM), for inactives: top-dose activation, most hits filed as activators | 0.31% of 410,000 active | AID 624171, 2012; note: % of control where 0% means no effect; nearly all actives have a fitted effect of over 65% in size
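Luminescent ARE reporter assay in AREc32_Fluc cells: overnight plating at 37 deg C, 24 hr compound incubation, Steady-Glo added, 30 min RT before reading.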
ELG1 repair inh: qHTS screen for small molecules that inhibit ELG1-dependent DNA repair in human embryonic kidney (HEK293T) cells expressing luciferase-tagged ELG1; HEK293T ELG1-luciferase reporter, luminescence, 16 h; DNA damage induced by 5-fluorouridine; AID 504467, 2011; 2.3% of 330,000 active; Potency, µM (titrated, usually from 46.1 µM), for inactives: at the highest dose activity change, negative = inhibition, hits mostly inhibitors; note: % is set by controls: 0 for no effect and ±100 for the full control effect; nearly all actives have a fitted effect of over 55% in size
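Step one: seed 2,000 cells per well. Step two: pin-transfer compound or DMSO alongside 5-fluorouridine. Step three: incubate 16 hr, 37 °C, 5% CO2. Step four: add ONE-Glo, wait 30 min, read luminescence.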
Numbers without * were called inactive; ? = inconclusive; / = not tested or not shown; ! = a repeat was not active; [ ] = remark or other dose. Calls come from the whole dose curve; as a rule, active = well fitted curve in the direction sought with a large enough effect; inconclusive = small, poorly fitted or top-dose-only effect, or another doubt; inactive = no such curve, though single readings can be large; an effect the other way counts as inactive or inconclusive. Potency is the fitted concentration of half-maximal effect.

SMILES	Nrf2 inh	A549 tox	Nrf2 activator	ELG1 repair inh
CC(=O)Nc1cc(-c2nn3c(C)nnc3s2)ccc1C	12%	6%	1%	?
CCOc1ccccc1CNC(=O)c1ccc2c(c1)N(Cc1ccc(C)cc1)CCS2	-29%	2%	5%	/
COc1ccccc1/C=C/CN1CCC(Oc2cc(C(=O)NC3CC3)ccc2OC)CC1	-6%	1%	0%	7%
COc1ccc(OC)c(NC(=O)CSc2nncc3ccccc23)c1	-10%	?	0%	16%
Cc1ccccc1C1CC(=O)Oc2cc(O)ccc21 (stereo not drawn)	8%	3%	0%	17%
COc1cc(C(=O)Nc2nc(-c3ccc(F)cc3)cs2)ccc1OCC(=O)N1CCOCC1	21µM*	-13%	-2%	?
CCCCNC(=O)CNC(=S)N(Cc1ccccc1)Cc1cccs1	23µM*	-16%	2%	?
CCOc1ccc2[nH]c(C(=O)N/N=C/c3ccc(OC)cc3)cc2c1	3%	-11%	1%	?
COc1cc(C(CC(=O)Nc2cccc(C(C)=O)c2)N2Cc3ccccc3C2=O)cc(OC)c1OC (stereo not drawn)	0%	9%	1%	/
Cn1c(CS(=O)Cc2c(Cl)cccc2Cl)nnc1SCc1ccc(Cl)cc1 (stereo not drawn)	1%	-1%	4%	?
Cc1nc(N2CCN(C)CC2)c2c(C)c(C(=O)Nc3ccc(C)c(F)c3)sc2n1	?	-20%	8%	-14%
COc1ccc(CCNc2oc(COc3ccc(Br)cc3)nc2C#N)cc1OC	?	-11%	-2%	21µM*
CCc1ccccc1S(=O)(=O)Cc1ccc(C(=O)NCCc2ccc(Cl)cc2)o1	23µM*	?	3%	/
Nc1cc(-c2ccccc2)ccc1O	16%	2%	?	8.2µM*!
COc1ccccc1N1CCN(C(=O)CSc2nc3ccccc3nc2N2CCC(C)CC2)CC1	?	2%	-1%	26µM*
O=c1[nH]c(CN2CCN(S(=O)(=O)c3ccccc3C(F)(F)F)CC2)nc2sc3c(c12)CCCC3	?	-4%	0%	16µM*
CNC(=O)C1CCC(Cn2c(=O)c3sccc3n(CC(=O)Nc3ccc(C)c(C)c3)c2=O)CC1 (stereo not drawn)	23µM*	-17%	0%	/
O=C(Nc1ncccc1O)c1cccc(S(=O)(=O)N2CCc3ccccc32)c1	-2%	-9%	1%	1%
CCc1ccc(-c2nc3cc(NC(=O)c4cc5ccccc5cc4OC)ccc3o2)cc1	?	-2%	-3%	/
O=C(NC1CC(=O)N(c2cccc(F)c2)C1)c1ccc(S(=O)(=O)N2CCCCC2)cc1 (stereo not drawn)	/	3%	-1%	/
COc1cc2c(cc1OC)C(c1ccc(-c3ccc(Cl)c(Cl)c3)o1)=NCC2	9.2µM*	/	3%	15µM*
CCN(CC)S(=O)(=O)c1ccc(N2CCN(S(=O)(=O)c3ccc4c(c3)OCCO4)CC2)nc1	?	-6%	0%	9.2µM*
COc1c(C)cc(NS(=O)(=O)c2ccc3c(c2)OCCO3)cc1C	23µM*	-10%	6%	/
CCc1ccc(S(=O)(=O)c2nnn(-c3ccc(F)cc3)c2N)cc1	13µM*	-4%	-1%	/
CN(c1ccccc1)S(=O)(=O)c1ccc(Cl)c(C(=O)Nc2nc3ccccc3[nH]2)c1	?	-13%	7%	23µM*
SMILES	Nrf2 inh	A549 tox	Nrf2 activator	ELG1 repair inh
CCOc1ccc(CCNC(=O)c2ccc(CS(=O)Cc3ccccc3Cl)o2)cc1 (stereo not drawn)	-9%	1%	1%	23µM*
CN(C(=O)c1cccc(NC(=O)Cc2ccc([N+](=O)[O-])cc2)c1)C1CC1	21µM*	-6%	3%	?
O=C(CC[C@H]1O[C@@H](n2ccc(=O)[nH]c2=O)[C@H](O)[C@@H]1O)N[C@H](Cc1ccccc1)C(=O)NCCCc1ccccc1	/	/	0%	/
CC1CCCCC1NC(=O)CCNS(=O)(=O)c1ccc(Cl)cc1 (stereo not drawn)	2%	0%	-1%	2%
CC(=O)C1CCCN(C(=O)c2ccc3nc(Cc4cccc(Cl)c4)oc3c2)C1 (stereo not drawn)	-9%	-8%	0%	0%
O=C(/C=C/c1ccco1)NC(=S)Nc1ccccc1O	?	3%	26%	?
CCN1C(=O)c2ccccc2S(=O)c2ccc(C(=O)N3CCN(c4cccc(C)c4)C(C)C3)cc21 (stereo not drawn)	16µM*	-29%	1%	/
O=C1NC(c2ccccc2)=N/C1=C/c1ccco1	?	-11%	4µM*	?
Nc1cc(S(=O)(=O)Nc2ccccc2Cl)ccc1N1CCOCC1	?	-11%	1%	?
O=C(Nc1ccccc1)NN(C(=O)CCl)c1ccccc1	21µM*	?	?	23µM*
CC(=O)Nc1cccc(NC(=O)CSc2ccc(-c3ccccn3)nn2)c1	?	-11%	1%	4%
O=C(N/N=C/c1coc2ccc(Cl)cc2c1=O)c1ccncc1	17%	1%	0%	16µM*
Cc1cc(Br)cn2c(Cc3ccsc3)c(-c3ccco3)nc12	/	/	7.1µM*	/
COc1ccc(/C=C/c2cc(C(=O)O)c3ccccc3n2)cc1	6.5µM*	0%	-2%	?
COc1ccc(Br)cc1CC1C(=O)Nc2ccccc21 (stereo not drawn)	7.3µM*	2%	4%	/
Cc1[nH]c2ccccc2c1C(O)CN1CCN(c2cccc(C(F)(F)F)c2)CC1 (stereo not drawn)	2%	-14%	?	15µM*
COc1ccc(-c2noc(N3CCN(c4cccc(Cl)c4)CC3)n2)cc1OC	23µM*	-5%	0%	/
CCN(CC)S(=O)(=O)c1ccc(C(=O)NNc2nc(-c3ccccc3)c3cc(Br)ccc3n2)cc1	?	-14%	0%	23µM*
O=C(Cn1nnc2ccccc2c1=O)N[C@@H](Cc1ccccc1)C(=O)O	-25%	7%	0%	0%
S=C(NCc1ccco1)N1CCN(c2nc(-c3ccccc3)cs2)CC1	?	4%	4%	?
Cc1cccc(C2c3[nH]c4ccccc4c3CCN2Cc2cccn2-c2ncccn2)c1 (stereo not drawn)	1%	?	8%	?
COc1ccc(C2SCCN2S(=O)(=O)c2ccc(F)cc2)cc1OC (stereo not drawn)	-2%	-9%[1.84 µM]	0%	-3%
